Common to all, as to experiment: DAPPL (digital affinity profiling via proximity ligation, sequencing); 10 mM Tris-HCl pH 7.5, 50 mM NaCl, 1 mM DTT, 4% glycerol, room temperature, 30 min; GST-TFs on glutathione beads, 16-mer random dsDNA library, 0.1% formaldehyde crosslink after washing; high values mean tight binding
Common to all, as to conditions: protein: recombinant; tags: N-terminal GST; dsDNA, one strand shown

For one assay, the target named is T1, FLI1 (Homo sapiens, UniProt Q01543 1-452).
T1 sequence: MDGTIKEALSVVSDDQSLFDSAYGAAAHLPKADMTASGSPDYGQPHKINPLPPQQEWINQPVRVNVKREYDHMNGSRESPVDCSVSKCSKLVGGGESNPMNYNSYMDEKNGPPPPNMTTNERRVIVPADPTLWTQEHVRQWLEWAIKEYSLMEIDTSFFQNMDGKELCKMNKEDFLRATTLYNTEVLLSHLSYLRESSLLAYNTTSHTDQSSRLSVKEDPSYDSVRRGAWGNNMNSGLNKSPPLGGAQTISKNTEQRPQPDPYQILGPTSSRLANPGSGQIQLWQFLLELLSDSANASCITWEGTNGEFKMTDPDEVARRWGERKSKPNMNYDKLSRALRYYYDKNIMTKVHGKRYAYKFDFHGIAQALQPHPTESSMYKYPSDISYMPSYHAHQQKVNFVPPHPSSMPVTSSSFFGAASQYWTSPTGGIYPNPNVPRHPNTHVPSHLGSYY
The method in brief:
(§1)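 Pools of DNA-barcoded human transcription factors, expressed in yeast as GST fusions on glutathione beads and combined with a tag-only sample, were incubated with 200 nmole of a 16-mer random double-stranded DNA library. Incubation took 30 min at room temperature in Tris/NaCl/DTT/glycerol buffer and was followed by washing, 0.1% formaldehyde crosslinking, proximity ligation (BsaI/T4 ligase, 1 h, 37 °C), PCR amplification and sequencing on an Illumina NextSeq500. Binding signal is the ratio of a hexamer's read frequency for a factor to its frequency for the tag-only sample.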

The target of a further assay is T2, GABPA (Homo sapiens, UniProt Q06546 1-454).
T2 sequence: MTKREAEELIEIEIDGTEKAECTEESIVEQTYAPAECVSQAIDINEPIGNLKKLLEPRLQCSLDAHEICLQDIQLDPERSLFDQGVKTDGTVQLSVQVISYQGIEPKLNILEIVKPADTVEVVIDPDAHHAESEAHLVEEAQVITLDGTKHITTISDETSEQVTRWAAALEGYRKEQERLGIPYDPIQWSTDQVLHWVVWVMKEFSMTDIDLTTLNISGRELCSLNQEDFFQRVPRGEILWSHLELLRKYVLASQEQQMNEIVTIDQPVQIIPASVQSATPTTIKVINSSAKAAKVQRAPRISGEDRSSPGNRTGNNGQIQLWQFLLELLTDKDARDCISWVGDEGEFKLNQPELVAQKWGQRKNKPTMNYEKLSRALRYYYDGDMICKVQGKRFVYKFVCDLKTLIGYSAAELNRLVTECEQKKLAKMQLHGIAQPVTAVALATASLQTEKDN
Put shortly: as §1

In the next assay the target is T3, ERG (Homo sapiens, UniProt P11308 1-479).
T3 sequence: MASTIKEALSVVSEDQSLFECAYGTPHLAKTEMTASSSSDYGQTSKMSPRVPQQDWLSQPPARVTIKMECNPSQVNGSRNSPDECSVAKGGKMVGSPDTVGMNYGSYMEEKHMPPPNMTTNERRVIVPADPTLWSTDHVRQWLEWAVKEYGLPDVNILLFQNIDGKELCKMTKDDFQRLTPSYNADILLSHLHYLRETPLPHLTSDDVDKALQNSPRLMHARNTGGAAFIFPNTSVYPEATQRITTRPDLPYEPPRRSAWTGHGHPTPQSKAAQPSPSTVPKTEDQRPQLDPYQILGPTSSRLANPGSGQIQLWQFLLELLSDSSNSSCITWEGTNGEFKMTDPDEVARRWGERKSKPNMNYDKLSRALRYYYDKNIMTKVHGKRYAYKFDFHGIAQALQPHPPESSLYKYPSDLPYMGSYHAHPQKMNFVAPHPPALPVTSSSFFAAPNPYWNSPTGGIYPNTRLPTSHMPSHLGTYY
The method in brief: as §1

Another assay addresses SPIB (Homo sapiens, UniProt Q01892 1-262). The method in brief: as §1
The next assay has as its target T4, FEV (Homo sapiens, UniProt Q99581 1-238).
T4 sequence: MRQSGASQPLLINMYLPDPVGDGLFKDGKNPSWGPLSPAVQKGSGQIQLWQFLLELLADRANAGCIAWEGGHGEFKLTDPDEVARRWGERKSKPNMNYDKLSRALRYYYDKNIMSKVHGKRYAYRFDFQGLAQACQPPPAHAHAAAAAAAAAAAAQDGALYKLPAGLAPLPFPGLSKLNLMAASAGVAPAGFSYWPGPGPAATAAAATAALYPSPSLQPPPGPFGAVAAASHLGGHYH
Put shortly: as §1

The next assay addresses ETV5 (Homo sapiens, UniProt P41161 1-510). Put shortly: as §1
A further assay addresses T5, SPIC (Homo sapiens, UniProt Q8N5J4 1-248).
T5 sequence: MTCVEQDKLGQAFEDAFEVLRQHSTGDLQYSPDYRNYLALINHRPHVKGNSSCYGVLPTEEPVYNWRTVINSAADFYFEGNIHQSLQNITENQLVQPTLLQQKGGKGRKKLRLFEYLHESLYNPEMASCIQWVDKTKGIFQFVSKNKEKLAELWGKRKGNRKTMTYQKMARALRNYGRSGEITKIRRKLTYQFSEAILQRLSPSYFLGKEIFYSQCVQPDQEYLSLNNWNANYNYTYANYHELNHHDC
Put shortly:
as §1

A further assay addresses ELF4 (Homo sapiens, UniProt Q99607 1-663). The method in brief:
as §1

Another assay deals with T6, ETV3 (Homo sapiens, UniProt P41162-2 1-143).
T6 sequence: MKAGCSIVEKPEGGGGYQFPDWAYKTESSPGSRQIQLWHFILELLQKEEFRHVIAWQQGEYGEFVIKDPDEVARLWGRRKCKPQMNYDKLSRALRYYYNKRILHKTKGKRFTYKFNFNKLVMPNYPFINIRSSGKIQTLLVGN
Put shortly:
as §1

For another assay, the target named is ELF1 (Homo sapiens, UniProt P32519 1-619). Put shortly: as §1
Chain of ELF1 (P32519 whole entry): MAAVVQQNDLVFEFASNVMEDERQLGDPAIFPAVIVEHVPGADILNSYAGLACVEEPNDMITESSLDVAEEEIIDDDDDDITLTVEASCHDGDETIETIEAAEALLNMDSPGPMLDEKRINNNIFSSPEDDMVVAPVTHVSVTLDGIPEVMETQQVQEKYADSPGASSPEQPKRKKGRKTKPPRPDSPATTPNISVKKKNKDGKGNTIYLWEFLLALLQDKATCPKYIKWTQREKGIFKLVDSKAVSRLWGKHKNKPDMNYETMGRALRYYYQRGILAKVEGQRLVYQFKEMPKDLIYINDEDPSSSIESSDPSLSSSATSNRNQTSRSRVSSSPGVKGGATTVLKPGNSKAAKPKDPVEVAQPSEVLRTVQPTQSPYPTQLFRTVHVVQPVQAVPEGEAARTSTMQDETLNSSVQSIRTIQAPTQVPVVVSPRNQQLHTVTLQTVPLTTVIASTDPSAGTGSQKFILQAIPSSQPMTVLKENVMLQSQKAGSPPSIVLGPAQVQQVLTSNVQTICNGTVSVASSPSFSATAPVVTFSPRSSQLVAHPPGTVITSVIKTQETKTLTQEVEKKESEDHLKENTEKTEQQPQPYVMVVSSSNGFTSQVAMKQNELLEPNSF
In a further assay the target is T7, EHF (Homo sapiens, UniProt Q9NZC4 1-300).
T7 sequence: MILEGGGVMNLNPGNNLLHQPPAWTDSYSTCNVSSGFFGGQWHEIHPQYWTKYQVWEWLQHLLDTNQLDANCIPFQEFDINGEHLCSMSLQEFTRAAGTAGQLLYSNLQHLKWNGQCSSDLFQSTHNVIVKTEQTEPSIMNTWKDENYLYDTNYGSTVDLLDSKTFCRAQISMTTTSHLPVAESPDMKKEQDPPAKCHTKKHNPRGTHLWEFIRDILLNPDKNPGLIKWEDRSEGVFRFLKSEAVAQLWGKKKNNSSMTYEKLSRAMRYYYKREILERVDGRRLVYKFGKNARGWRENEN
Put shortly:
as §1

Another assay deals with ETV1 (Homo sapiens, UniProt P50549 1-477). The method in brief: as §1
Chain of ETV1 (P50549 whole entry): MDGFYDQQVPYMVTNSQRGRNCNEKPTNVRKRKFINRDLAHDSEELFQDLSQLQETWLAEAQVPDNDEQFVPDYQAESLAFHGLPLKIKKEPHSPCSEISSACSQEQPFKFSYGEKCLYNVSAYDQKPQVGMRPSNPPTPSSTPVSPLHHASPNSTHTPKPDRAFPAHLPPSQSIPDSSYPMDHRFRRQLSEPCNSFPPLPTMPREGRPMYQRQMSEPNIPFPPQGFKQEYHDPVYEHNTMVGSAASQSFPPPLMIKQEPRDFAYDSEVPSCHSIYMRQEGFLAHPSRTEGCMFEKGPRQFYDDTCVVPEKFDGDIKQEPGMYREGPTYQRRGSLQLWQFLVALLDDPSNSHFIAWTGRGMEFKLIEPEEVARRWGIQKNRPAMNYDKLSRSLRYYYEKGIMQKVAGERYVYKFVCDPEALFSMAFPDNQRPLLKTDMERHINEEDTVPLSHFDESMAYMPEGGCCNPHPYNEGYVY
In the next assay the target is T8, ERF (Homo sapiens, UniProt P50548 1-548).
T8 sequence: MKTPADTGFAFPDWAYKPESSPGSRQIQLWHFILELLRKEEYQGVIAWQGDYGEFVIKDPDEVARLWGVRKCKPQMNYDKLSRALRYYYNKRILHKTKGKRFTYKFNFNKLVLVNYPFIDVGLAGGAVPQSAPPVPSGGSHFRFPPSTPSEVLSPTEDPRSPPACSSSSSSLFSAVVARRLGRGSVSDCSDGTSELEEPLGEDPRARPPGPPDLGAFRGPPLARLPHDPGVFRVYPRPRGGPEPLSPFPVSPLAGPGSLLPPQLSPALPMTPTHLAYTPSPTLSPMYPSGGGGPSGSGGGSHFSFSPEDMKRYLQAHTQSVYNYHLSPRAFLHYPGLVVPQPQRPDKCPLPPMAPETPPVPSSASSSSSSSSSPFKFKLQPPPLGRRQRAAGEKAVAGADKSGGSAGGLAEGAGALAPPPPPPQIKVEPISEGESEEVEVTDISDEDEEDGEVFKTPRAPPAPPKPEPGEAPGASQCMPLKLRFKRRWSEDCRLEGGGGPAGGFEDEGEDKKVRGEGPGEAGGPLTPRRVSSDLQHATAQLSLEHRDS
Put shortly: as §1

The target of a further assay is T9, ETV3L (Homo sapiens, UniProt Q6ZN32 1-361).
T9 sequence: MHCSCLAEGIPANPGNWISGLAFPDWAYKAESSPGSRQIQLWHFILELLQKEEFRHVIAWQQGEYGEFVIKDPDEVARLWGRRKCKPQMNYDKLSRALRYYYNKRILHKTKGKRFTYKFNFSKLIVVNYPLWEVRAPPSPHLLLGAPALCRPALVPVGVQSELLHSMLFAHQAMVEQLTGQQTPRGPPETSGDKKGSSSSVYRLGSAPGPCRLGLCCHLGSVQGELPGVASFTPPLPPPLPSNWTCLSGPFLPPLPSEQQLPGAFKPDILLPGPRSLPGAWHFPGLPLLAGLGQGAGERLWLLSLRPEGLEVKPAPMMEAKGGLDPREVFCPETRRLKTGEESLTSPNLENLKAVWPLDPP
Put shortly:
as §1

The next assay concerns the target T10, SPDEF (Homo sapiens, UniProt O95238 1-335).
T10 sequence: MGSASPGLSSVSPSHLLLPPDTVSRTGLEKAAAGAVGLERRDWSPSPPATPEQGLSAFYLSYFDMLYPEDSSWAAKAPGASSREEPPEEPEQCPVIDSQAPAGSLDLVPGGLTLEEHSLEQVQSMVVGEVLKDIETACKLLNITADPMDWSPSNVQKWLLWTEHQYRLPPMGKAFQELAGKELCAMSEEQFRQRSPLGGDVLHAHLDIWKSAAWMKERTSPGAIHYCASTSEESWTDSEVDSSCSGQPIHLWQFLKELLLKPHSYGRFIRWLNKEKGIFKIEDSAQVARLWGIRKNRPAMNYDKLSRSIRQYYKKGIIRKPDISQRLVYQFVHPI
The method in brief: as §1

In another assay the target is T11, ELF5 (Homo sapiens, UniProt Q9UKW6-2 1-255).
T11 sequence: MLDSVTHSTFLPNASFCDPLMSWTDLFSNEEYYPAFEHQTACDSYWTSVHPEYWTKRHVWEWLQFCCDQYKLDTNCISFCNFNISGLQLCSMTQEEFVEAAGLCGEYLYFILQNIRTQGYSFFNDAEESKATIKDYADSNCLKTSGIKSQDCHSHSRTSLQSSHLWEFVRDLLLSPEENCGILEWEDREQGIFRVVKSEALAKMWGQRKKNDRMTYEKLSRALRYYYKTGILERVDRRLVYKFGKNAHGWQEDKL
Put shortly: as §1

A further assay concerns the target ETV6 (Homo sapiens, UniProt P41212 1-452). The method in brief: as §1

Chain of ETV5 (P41161 whole entry): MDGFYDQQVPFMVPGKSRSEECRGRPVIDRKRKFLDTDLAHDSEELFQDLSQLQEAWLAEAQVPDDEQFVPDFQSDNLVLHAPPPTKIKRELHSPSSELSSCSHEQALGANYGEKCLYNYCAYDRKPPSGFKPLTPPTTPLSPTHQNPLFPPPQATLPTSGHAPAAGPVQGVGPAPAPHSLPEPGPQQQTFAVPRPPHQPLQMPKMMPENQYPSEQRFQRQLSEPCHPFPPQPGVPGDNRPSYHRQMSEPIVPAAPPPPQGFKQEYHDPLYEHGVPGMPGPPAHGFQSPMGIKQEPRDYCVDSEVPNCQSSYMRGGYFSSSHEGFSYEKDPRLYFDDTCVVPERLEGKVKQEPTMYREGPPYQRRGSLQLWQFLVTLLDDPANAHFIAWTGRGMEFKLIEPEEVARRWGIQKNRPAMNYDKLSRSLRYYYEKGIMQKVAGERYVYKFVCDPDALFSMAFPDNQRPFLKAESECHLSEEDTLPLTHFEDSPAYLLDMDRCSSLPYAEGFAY
Chain of SPIB (Q01892 whole entry): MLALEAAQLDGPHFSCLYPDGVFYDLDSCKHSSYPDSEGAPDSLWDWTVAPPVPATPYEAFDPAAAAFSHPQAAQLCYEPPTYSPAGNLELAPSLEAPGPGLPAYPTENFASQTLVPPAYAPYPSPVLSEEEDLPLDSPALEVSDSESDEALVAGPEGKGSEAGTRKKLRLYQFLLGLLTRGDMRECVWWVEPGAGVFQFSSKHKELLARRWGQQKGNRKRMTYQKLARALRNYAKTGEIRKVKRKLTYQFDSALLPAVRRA
Chain of ELF4 (Q99607 whole entry): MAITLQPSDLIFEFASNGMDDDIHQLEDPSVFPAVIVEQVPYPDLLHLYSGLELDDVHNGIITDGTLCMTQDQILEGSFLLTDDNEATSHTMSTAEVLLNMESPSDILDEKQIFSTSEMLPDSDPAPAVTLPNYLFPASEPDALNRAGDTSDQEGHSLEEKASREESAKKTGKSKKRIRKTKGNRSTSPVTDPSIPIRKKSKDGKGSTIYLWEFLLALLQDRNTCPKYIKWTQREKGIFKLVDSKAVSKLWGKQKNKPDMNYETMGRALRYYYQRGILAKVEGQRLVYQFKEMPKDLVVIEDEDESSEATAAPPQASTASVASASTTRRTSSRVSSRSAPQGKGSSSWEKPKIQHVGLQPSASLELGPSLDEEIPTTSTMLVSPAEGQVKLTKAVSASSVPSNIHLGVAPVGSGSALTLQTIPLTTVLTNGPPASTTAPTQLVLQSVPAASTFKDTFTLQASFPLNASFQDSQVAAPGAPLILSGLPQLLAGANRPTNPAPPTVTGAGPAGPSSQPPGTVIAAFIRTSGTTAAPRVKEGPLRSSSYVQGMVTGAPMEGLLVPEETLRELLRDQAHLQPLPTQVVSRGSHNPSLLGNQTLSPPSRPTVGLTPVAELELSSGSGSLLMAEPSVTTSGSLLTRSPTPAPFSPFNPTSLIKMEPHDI
Chain of ETV6 (P41212 whole entry): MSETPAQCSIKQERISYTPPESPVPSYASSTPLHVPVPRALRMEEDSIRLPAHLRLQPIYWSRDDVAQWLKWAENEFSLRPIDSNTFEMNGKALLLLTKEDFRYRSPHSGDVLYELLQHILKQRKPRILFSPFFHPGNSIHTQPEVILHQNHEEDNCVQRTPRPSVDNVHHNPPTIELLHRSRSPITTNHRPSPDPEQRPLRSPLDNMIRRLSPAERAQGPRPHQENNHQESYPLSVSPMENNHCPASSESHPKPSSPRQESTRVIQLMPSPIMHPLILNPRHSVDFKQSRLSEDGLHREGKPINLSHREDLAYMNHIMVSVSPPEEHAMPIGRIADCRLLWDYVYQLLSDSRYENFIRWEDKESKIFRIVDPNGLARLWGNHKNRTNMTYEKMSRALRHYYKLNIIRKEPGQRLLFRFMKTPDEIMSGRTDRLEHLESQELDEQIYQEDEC

As for AGCTGT, the binding signal was 1.04 fold enrichment (6-mer frequency, TF over GST control) in the assay with FLI1; 1.05 fold enrichment (6-mer frequency, TF over GST control) with GABPA; 1.01 fold enrichment (6-mer frequency, TF over GST control) in the assay with ERG; 1.06 fold enrichment (6-mer frequency, TF over GST control) in the assay with SPIB; 1.04 fold enrichment (6-mer frequency, TF over GST control) with FEV; 1.02 fold enrichment (6-mer frequency, TF over GST control) in the assay with ETV5. For the same sequence, the binding signal was 1.15 fold enrichment (6-mer frequency, TF over GST control) with SPIC; 1.02 fold enrichment (6-mer frequency, TF over GST control) with ELF4; 1.07 fold enrichment (6-mer frequency, TF over GST control) with ETV3.
Turning to CACGGA, the binding signal is 1.03 fold enrichment (6-mer frequency, TF over GST control) in the assay with FLI1; 1.04 fold enrichment (6-mer frequency, TF over GST control) in the assay with ERG; 1.04 fold enrichment (6-mer frequency, TF over GST control) with ELF1; 1.1 fold enrichment (6-mer frequency, TF over GST control) with EHF; 1.05 fold enrichment (6-mer frequency, TF over GST control) in the assay with SPIB; 1.05 fold enrichment (6-mer frequency, TF over GST control) with ETV5. In addition, the binding signal with SPIC is 1.06 fold enrichment (6-mer frequency, TF over GST control); in the assay with ELF4 it was 1.03 fold enrichment (6-mer frequency, TF over GST control); in the assay with ETV1 it was 1.06 fold enrichment (6-mer frequency, TF over GST control); in the assay with ERF it was 1.01 fold enrichment (6-mer frequency, TF over GST control); with ETV3L, 1.04 fold enrichment (6-mer frequency, TF over GST control); with SPDEF it was 1.25 fold enrichment (6-mer frequency, TF over GST control). Further, the binding signal with ELF5 was 1.29 fold enrichment (6-mer frequency, TF over GST control); with ETV3, 1.22 fold enrichment (6-mer frequency, TF over GST control); with ETV6 it was 1.09 fold enrichment (6-mer frequency, TF over GST control).
